# In PubChem BioAssay AID720709 (National Center for Advancing Translational Sciences (NCATS), 2013):
# Screen size: about 360,000 compounds; about 520 (0.14%) were called active. Inconclusive results (about 3%) are left out. For the sample, actives were picked, then their nearest neighbours and some compounds at random. Unmarked numbers belong to inactive results. Calls come from the whole dose curve; as a rule, active = well fitted inhibition curve with a large enough effect; inconclusive = small, poorly fitted or top-dose-only effect; inactive = no such curve, though single readings can be large or run the other way.
# Molecular target: Rap guanine nucleotide exchange factor 3 (Homo sapiens) (UniProt O95398)
# Sequence (O95398 whole entry, looked up): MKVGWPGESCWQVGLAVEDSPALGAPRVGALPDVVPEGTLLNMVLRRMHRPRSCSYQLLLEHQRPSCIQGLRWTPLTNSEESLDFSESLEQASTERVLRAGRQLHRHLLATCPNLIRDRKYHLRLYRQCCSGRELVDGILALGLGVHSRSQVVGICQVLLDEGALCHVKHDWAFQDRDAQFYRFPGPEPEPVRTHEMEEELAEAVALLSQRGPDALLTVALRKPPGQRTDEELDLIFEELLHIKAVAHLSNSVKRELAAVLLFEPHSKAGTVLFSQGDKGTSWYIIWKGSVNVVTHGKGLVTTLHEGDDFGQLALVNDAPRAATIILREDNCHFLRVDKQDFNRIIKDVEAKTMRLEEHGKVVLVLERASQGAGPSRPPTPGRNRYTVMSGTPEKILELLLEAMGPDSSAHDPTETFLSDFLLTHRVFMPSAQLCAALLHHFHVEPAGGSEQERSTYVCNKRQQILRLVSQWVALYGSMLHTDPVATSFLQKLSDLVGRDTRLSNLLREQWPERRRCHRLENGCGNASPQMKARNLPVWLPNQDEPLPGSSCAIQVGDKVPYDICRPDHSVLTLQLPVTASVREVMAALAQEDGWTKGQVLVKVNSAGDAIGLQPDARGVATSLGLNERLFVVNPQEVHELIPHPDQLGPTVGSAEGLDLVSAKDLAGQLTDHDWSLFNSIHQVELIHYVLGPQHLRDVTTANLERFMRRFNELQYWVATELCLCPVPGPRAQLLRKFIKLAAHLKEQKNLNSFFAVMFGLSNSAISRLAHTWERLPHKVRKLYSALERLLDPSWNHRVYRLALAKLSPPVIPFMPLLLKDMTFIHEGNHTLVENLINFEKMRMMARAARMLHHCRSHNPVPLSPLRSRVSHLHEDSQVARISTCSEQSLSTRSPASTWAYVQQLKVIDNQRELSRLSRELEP
# Assay: qHTS for Antagonist of cAMP-regulated guanine nucleotide exchange factor 3 (EPAC1): primary screen; note: nearly all actives have a fitted effect of over 50% in size;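 for activity change, negative = inhibition: plate controls were vehicle for no effect and positive control for full effect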
# Details: EPAC1 GEF assay, Rap1b-BODIPY-GDP exchange fluorescence; series mostly up to 115 µM; activity change, negative = inhibition: at the top concentration
# Description: In multi-cellular eukaryotic organisms, the effects of cAMP are transduced by two ubiquitously-expressed intracellular cAMP receptors, the classic protein kinase A/cAMP-dependent protein kinase (PKA/cAPK) and the more recently discovered exchange protein directly activated by cAMP/cAMP-regulated guanine nucleotide exchange factor (EPAC/cAMP-GEF). Both PKA and EPAC are ubiquitously expressed in all tissues, and an increase in intracellular cAMP levels will lead to the activation of both PKA and EPAC. Therefore, careful dissections of the individual role and relative contribution of EPAC and PKA within the overall cAMP signaling in various model systems are critical for further elucidating the mechanism of cAMP signaling. To date no EPAC-specific antagonists and agonist, as well as isoform-specific agonists have been reported, and developing EPAC-specific pharmacological probes to determine the physiological functions that EPAC play in the overall cAMP-mediated signaling remains a major challenge within the research field. Furthermore, identified regulators of EPAC may lead to new mechanism-based therapeutic strategies specifically targeting the EPAC / cAMP-signaling components as EPAC has been implicated to play important roles in major human pathological conditions such as diabetes, heart disease, and cancer. This qHTS will be used to screen the Molecular Libraries Small Molecule Repository (MLSMR) as a concentration-titration series using the NCGC unique quantitative screening (qHTS) platform to find inhibitors for EPAC1. In addition, this assay will also be used as a counterscreen for the EPAC2 qHTS. This fluorescent based assay is developed and validated for EPAC1 that measures exchange using EPAC effector Rap1 complex with BODIPY-GDP, a GDP analog with a tethered fluorophores. Inhibitors are identified by monitoring the change in fluorescence signal as the exchanged free BODIPY-GDP has a reduced fluorescence compared to Rap1-bound BODIPY-GDP. Decrease in signal (inhibition) is the desired outcome for the EPAC1 antagonist while no activity in this assay is desired for the EPAC2 antagonist counterscreen. de Rooij, J., Zwartkruis, F. J., Verheijen, M. H., Cool, R. H., Nijman, S. M., Wittinghofer, A., and Bos, J.L. (1998) Nature 396, 474-477 [2] Kawasaki, H., Springett, G. M., Mochizuki, N., Toki, S., Nakaya, M., Matsuda, M., Housman, D. E., and Graybiel, A. M. (1998) Science 282, 2275-2279 NIH Chemical Genomics Center [NCGC] NIH Molecular Libraries Probe Centers Network [MLPCN] MLPCN Grant: NS066510 Assay Submitter (PI): Xiaodong Cheng, The University of Texas, Medical Branch
# Briefly, three uL of reagents (100 nM EPAC1, 250 nM RAP1B-BODIPY-GDP, 50 uM GDP) were dispensed into a 1536-well Greiner black solid-bottom medium binding assay plate. Controls and test compounds (23 nL) were transferred to the plate via a Kalypsys pin tool equipped with a 1536-pin array. The plates were centrifuged at 1,000 rpm for 15 seconds followed by 5 minute incubation at room temperature. The assay plates were read at 5 minute intervals for 30 minutes in the ViewLux plate reader using 480nm excitation and 540nm emission filters. The results were normalized to the […] positive control ATA and DMSO.
# Potency is the fitted concentration of half-maximal effect.
Compound,"activity change, negative = inhibition",Potency
CCOc1ccc(CCN2C(=O)C(=O)N([C@@H](Cc3ccc(O)cc3)CN3CCC[C@H]3CN3C(=O)C(=O)NC[C@@H]3CC(C)C)C[C@@H]2Cc2ccccc2)cc1,-22.3%,
CCCCC(O)C1=C[N+](=O)CC=C1 (centres undefined),14.4%,
CC(C)c1ccc2c(c1)c(SC(C)(C)C)c(CC(C)(C)C(=O)O)n2Cc1ccc(Cl)cc1,,25.1 µM (active)
Cc1cc2nc(-c3ccc(F)cc3)c(Cc3ccsc3)n2c(C)c1Br,7.15%,
Cc1ccc(S(=O)(=O)N[C@H]2CCC[C@@H]2O)cc1,-24.4%,
CCc1nnc(NS(=O)(=O)c2ccc(NC(=S)NC(=O)/C=C/c3cccs3)cc2)s1,,35.5 µM (active)
CCC(C)CN1C(=O)CSCC1(C)C(=O)NCc1ccccc1 (centres undefined),-4.93%,
O=c1[nH][nH]c2c1[C@H](c1ccc(Cl)cc1)O[C@H](CCc1ccccc1)C2,-17.2%,
C[C@@H]1CC2=C(C(=O)OC(C)(C)O2)[C@@H](C2CC2)O1,3.98%,
CCCCCNC(=O)C(c1ccc(OC)cc1)n1c(=O)c(-c2ccccc2)nc2ccccc21 (centres undefined),-4.26%,
OCCC#Cc1ccc(N2C(c3ccsc3)=Cc3ccc(F)cc3C2c2c[nH]c3ccccc23)cc1 (centres undefined),1.44%,
Nc1nc2c(Br)ccc(Br)c2cc1C(=O)NCCc1ccccc1,-1.34%,
O=C(Nc1ccc(F)cc1)C(CCc1ccccc1)N1CCN(CC(=O)N2CCCC2)CC1 (centres undefined),1.09%,
CCC(c1nnnn1-c1ccc2c(c1)OCCO2)N1CCN(c2ccc(C(F)(F)F)cn2)CC1 (centres undefined),-0.835%,
CN(Cc1cn(Cc2ccc(C(F)(F)F)cc2)nn1)C1CN(Cc2cn(Cc3ccc(C(F)(F)F)cc3)nn2)S(=O)(=O)C1 (centres undefined),-28.3%,
CCOC(=O)[C@]12CCCC=C1N(Cc1ccc3c(c1)OCO3)C(=O)[C@H](CC(=O)N1CCN(C(=O)c3ccco3)CC1)C2,-27.1%,
COc1ccc(NC(=O)C(c2ccncc2)n2c(=O)c(-c3cc4ccccc4[nH]3)nc3ccccc32)cc1 (centres undefined),-8.06%,
CC(C)C[C@H]1CNC(=O)C(=O)N1C[C@@H]1CCCN1C[C@H](Cc1ccccc1)N1C[C@H](CC(C)C)N(CC2CCCCCC2)C(=O)C1=O,18.3%,
O=C(CCc1ccccc1Cl)Nc1ccc(S(=O)(=O)Nc2nccs2)cc1,-9.94%,
CCOC(=O)N1CCN(C(=O)C[C@@H]2C[C@@]3(C(=O)OC)CCCCC=C3N(CCC3=CCCCC3)C2=O)CC1,-16.7%,
CC(C)C[C@@H]1COc2cc(N3CCC[C@@H]3CO)ccc2S(=O)(=O)N1,21.2%,
COC(=O)[C@]12CCCCC=C1N(Cc1ccccc1)C(=O)[C@H](CC(=O)NCc1ccc(C)o1)C2,-8.27%,
CCC(C(=O)Nc1c(C)cccc1C)n1c(-c2cc(C)cs2)nc2ccccc21 (centres undefined),-5.26%,

Compound,"activity change, negative = inhibition",Potency
CC(C)(C)NC(=O)C(CCc1ccccc1)n1c(=O)c(-c2ccccc2)nc2ccccc21 (centres undefined),-7.46%,
COc1ccc(C(c2nnnn2C2CCCC2)N2CCN(C/C=C/c3ccccc3)CC2)cc1 (centres undefined),-1.03%,
COC(=O)[C@@]12C[C@@H](CC(=O)NCCCCc3ccccc3)C(=O)N(Cc3ccccc3)C1=CCC(C)(C)C2,0.731%,
CSCCC(C(=O)NC(C)(C)C)n1c(-c2ccccc2)nc2ccccc21 (centres undefined),5.22%,
CCCCCn1nnnc1C1c2ccccc2C(=O)N1Cc1ccco1 (centres undefined),4.16%,
CCCCNC(=O)C[C@@H]1C[C@@]2(C(=O)OCC)CCC=C2N(Cc2cccc3ccccc23)C1=O,5.54%,
N#Cc1ccc(-c2nc3c(Cl)cc(C(F)(F)F)cn3c2Cc2ccccc2C(F)(F)F)cc1,-5.26%,
COc1ccc(C(=O)Nc2cccc(/C=C(/CCC(=O)O)c3nc4ccccc4s3)c2)cc1,,35.5 µM (active)
CCN(CC)CCN(C)C(c1ccnc2ccccc12)c1nnnn1-c1ccc2c(c1)OCCO2 (centres undefined),-3.49%,
CCCCCNC(=O)C1C(=O)Nc2ccccc2C(=O)N1C(C)(C)C (centres undefined),1.6%,
COC(=O)C[C@@H]1C=C[C@@H](NC(=O)c2ccc3c(c2)OCO3)[C@@H](CO)O1,-14.3%,
COCCNC(=O)c1cc2c(Br)ccc(Br)c2nc1N,-20.9%,
CCOC(=O)[C@]12CCC=C1N(Cc1ccccc1)C(=O)[C@H](CC(=O)N1CCCC1)C2,-6.85%,
Cc1ccc(S(=O)(=O)NCCC(=O)NNC(=O)C2COc3ccccc3O2)cc1 (centres undefined),8.04%,
CCC(CC)C(C(=O)NC1CCCC1)N1CCN(c2cc(C)nc3ccccc23)CC1 (centres undefined),1.74%,
O=C1NC[C@H](CCCCN2C[C@H](Cc3ccc(O)cc3)N(CCc3ccccc3)C(=O)C2=O)N(CCc2ccccc2)C1=O,-12.9%,
O=C1C(Sc2cccc(F)c2)=C[C@@]2(O)CC[C@@H](O)[C@]1(Sc1cccc(F)c1)[C@H]2O,-1.01%,
COc1ccc([C@H]2CC(=O)C[C@@H](CCn3cc(CC4CCCC4)nn3)O2)cc1,4.12%,
CCOC(=O)[C@]12CCCC=C1N(CCC1=CCCCC1)C(=O)[C@H](CC(=O)N1CCCCC1)C2,5.77%,
NC1=CC(=O)C(=O)c2cccnc21,,56.2 µM (active)
N#Cc1ccc(C(C(=O)NCc2ccccc2)n2c(=O)c(-c3ccco3)nc3ccccc32)cc1 (centres undefined),-6.44%,
COc1cccc(/C=C(/CC(=O)Nc2ccc(N3CCOCC3)cc2)c2nc3ccccc3s2)c1,0.722%,
CCOC(=O)c1c(C)[nH]c(C(=O)OCC(=O)N2CCCC2=O)c1C,-3.83%,

Compound,"activity change, negative = inhibition",Potency
CCc1nnc(NS(=O)(=O)c2ccc(NC(=S)NC(=O)c3cccs3)cc2)s1,-18.7%,
CC1(C)OC(=O)C2=C(C[C@@H](C3CC3)O[C@H]2c2ccc(Cl)cc2)O1,-6.86%,
COC(=O)C[C@H]1C=C[C@H](NC(=O)c2ccc(F)cc2)[C@@H](CO)O1,-26.1%,
CC(C)(C)CC(=O)Nc1nc(C(N)Cc2ccc(C(F)(F)F)cc2)cs1 (centres undefined),12.1%,
COC(=O)c1ccc2c(c1)S(=O)(=O)NC2C (centres undefined),1.42%,
O=S1(=O)CC(N2CCN(CCO)CC2)CN1Cc1cn(Cc2cccc(Cl)c2)nn1 (centres undefined),-1.43%,
COc1ccc(-c2cc3n(n2)CCc2nc4ccccc4n2-3)cc1,3.51%,
CC(=O)OCC(C)n1c(=O)c2ccccc2n1C(C)=O (centres undefined),14.3%,
O=C(NCc1ccccc1)C(c1ccc(F)cc1)N1CCN(C(=O)C2CCCO2)CC1 (centres undefined),-11.6%,
Cc1ccc(S(=O)(=O)N2CC3C(=O)C[C@@H](c4ccccc4Cl)N(S(=O)(=O)c4ccc(C)cc4)C3CC2c2ccccc2)cc1 (some centres undefined),0.258%,
CCCCCCN1CCN(C2CN(Cc3cn(Cc4ccc(F)cc4)nn3)S(=O)(=O)C2)CC1 (centres undefined),-0.786%,
COC(=O)C1(C(=O)OC)C/C=C\CN(S(=O)(=O)c2ccccc2[N+](=O)[O-])CCC1,-24.3%,
CC(=O)C[C@@H]1OC[C@H](CO)N1S(=O)(=O)c1ccc(C)cc1,9.07%,
CCCCNC(=O)OC1CC2CC1[C@H]1CCCCN1C2=O (some centres undefined),-17.4%,
CCCCN1C(=O)C(CC(=O)NCc2cccs2)CC(C(=O)N2CCCCCC2)=C1C (centres undefined),3.73%,
CC(C)c1cc(Cn2c3ccccc3c(=O)n2C(C)Cn2cc(C3CC3)nn2)on1 (centres undefined),-18.3%,
COC(=O)[C@@]12C[C@@H](CC(=O)N3CCC(c4ccccc4)CC3)C(=O)N(Cc3ccccc3)C1=CCC(C)(C)C2,6.68%,
CCCCn1nnnc1C(c1cc2ccccc2o1)N(C)Cc1ccc(Cl)c(Cl)c1 (centres undefined),7.34%,
CCCCOCCCNC(=O)C[C@@H]1C[C@@]2(C(=O)OC)CCCCC=C2N(CCC2=CCCCC2)C1=O,-20.6%,
CCOC(=O)[C@]12CCCC=C1N(Cc1ccc(Cl)cc1Cl)C(=O)[C@H](CC(=O)N1CCCCC1)C2,24.7%,
COc1cccc(/C=N/Nc2ccc(S(=O)(=O)Nc3ccccc3C(=O)O)cc2[N+](=O)[O-])c1O,,25.1 µM (active)
Cc1cccc(C)c1NC(=O)C(c1ccc(C(F)(F)F)cc1)n1c(=O)c(-c2ccco2)nc2ccccc21 (centres undefined),-14.7%,
Cc1ccc(Cc2c(-c3ccc(Cl)cc3)nc3c4ccccc4ccn23)cc1,10.1% [at 57.5 µM],

Compound,"activity change, negative = inhibition",Potency
COc1ccc(C2=NN(C(=O)c3ccccc3C(=O)O)C(c3ccccc3O)C2)cc1 (centres undefined),1.95%,
O=C(NCc1ccc(F)cc1F)[C@@H]1CCCN1C(=O)[C@@H]1CCCN1C(=O)c1cccc(Cl)c1,5.96%,
COCCNC(=O)C1C(=O)Nc2ccccc2C(=O)N1c1ccc2c(c1)OCCO2 (centres undefined),-13.8%,
Cc1ccc(-c2c(N)nc3ncccn23)cc1,-8.75%,
Fc1cccc(Cc2c(-c3cccc(Cl)c3)nc3ccc(Br)cn23)c1,-9.71%,
COC(=O)[C@]12CCCCC=C1N(Cc1ccc3c(c1)OCO3)C(=O)[C@H](CC(=O)NCc1cccs1)C2,8.77%,
CCOc1ccc(Br)cc1S(=O)(=O)Nc1ccc(S(=O)(=O)Nc2cc(C)on2)cc1,,39.8 µM (active)
CCOC(=O)C1C(C)C(C(C)(C)C)N(S(=O)(=O)c2ccc(C)cc2)C1c1ccccc1 (centres undefined),-11.1%,
CCCCCc1c(Cc2ccccc2)ncn1CCc1ccccc1OC,-18.1%,
CCOC(=O)c1cc2cc(OC)ccc2n1C1CCN(C)CC1,-3.06%,
CCCCCCN1CCN(C2CN(Cc3cn(CCCCCC)nn3)S(=O)(=O)C2)CC1 (centres undefined),-19.2%,
CC(=O)N1Cc2cc(C(=O)NCc3cccc(F)c3)nc(-c3cccc(C4=CCCCC4)c3)c2[C@H]1CCO,-17.1%,
Cc1cccc(C)c1NC(=O)C(c1cccc(F)c1)N1CCN(C)CC1 (centres undefined),6.48%,
Cc1cccc(C)c1-n1nnnc1C1(C)CCC(=O)N1CCOc1ccccc1 (centres undefined),14.7%,
O=C(NCc1ccccn1)[C@@H]1CCCN1C(=O)[C@@H]1CCCN1C(=O)c1ccccc1,-19.8%,
N#Cc1c(-c2ccccc2)nc(SCc2cccc(C(F)(F)F)c2)[nH]c1=O,,70.8 µM (active)
O=S1(=O)CC(N2CCN(CCO)CC2)CN1Cc1cn(Cc2ccc(Cl)cc2)nn1 (centres undefined),-10.3%,
O=C(Nc1ccc2c(c1)OCCO2)C1c2ccccc2OCC(=O)N1Cc1ccccn1 (centres undefined),-12.8%,
Cc1ccc(C(=O)Nc2c(-c3ccccc3)[nH][nH]c2=O)cc1,-14.8%,
COC(=O)C[C@@H]1C=C[C@@H](NC(=O)c2cccnc2)[C@@H](CO)O1,-6.55%,
